Cruzain inh Det = blocks cruzain activity in presence of Triton detergent; actives 0.43% (n = 200,000); Potency, µM, for the others: max response, negative = inhibition, actives largely listed as inhibitors; AID 1478; purified cruzain, Z-FR-AMC fluorescence, 0.01% Triton; P25779;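 also: plate controls were neutral wells for no effect and buffer without enzyme for full effect; nearly all actives have a fitted effect of over 40% in size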
Target sequence (P25779 123-467 limits assumed): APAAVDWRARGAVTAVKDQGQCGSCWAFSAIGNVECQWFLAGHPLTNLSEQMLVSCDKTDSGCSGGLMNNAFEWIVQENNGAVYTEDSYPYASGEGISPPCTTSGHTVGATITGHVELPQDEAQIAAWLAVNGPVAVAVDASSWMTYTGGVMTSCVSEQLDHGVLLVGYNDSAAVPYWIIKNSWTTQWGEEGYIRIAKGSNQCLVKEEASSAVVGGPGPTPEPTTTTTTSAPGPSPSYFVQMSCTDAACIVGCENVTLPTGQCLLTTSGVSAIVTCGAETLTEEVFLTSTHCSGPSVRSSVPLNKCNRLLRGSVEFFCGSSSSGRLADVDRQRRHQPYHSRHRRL
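Detergent-containing arm of a paired screen for aggregation-based inhibition: 0.01% Triton X-100 present. Cruzain at 1.5 nM cleaved 2 uM Z-FR-AMC at pH 5.5 with 5 mM DTT; AMC fluorescence gain over 60 s measured activity.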
Cruzain noTriton = inhibitors of Trypanosoma cruzi cruzain without detergent | P25779 | purified cruzain, Z-FR-AMC fluorescence, no detergent | Potency, µM, for inactives: max response, negative = inhibition, most hits filed as inhibitors | actives 2.3% (n = 200,000);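 also: plate controls were enzyme without inhibitor for no effect and buffer without enzyme for full effect; nearly all actives have a fitted effect of over 40% in size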
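Purified cruzain at 1.5 nM, pre-incubated 15 min with compound at room temperature in 100 mM sodium acetate pH 5.5, 5 mM DTT, 0.00005% Triton X-100. Reaction started with 2 uM Z-FR-AMC; AMC fluorescence increase over 60 s gives rate.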
NS1 function inh = blocks influenza NS1 protein function; Potency, µM (top dose mostly 46.1 µM), for inactives: at the highest dose activity, positive = more growth; AID 2326; actives 0.4% (n = 270,000); calls by dose curve; also: actives are rising curves; nearly all actives have a fitted effect of over 50% in size
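Recovery from NS1-induced slow growth read by OD600 in budding yeast switched to galactose assay medium (pH 6.0, -URA) at 1:100 dilution. Compound 23 nl per well; the matching strain lacking NS1 serves as control.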
Papain counter = blocks papain protease activity, flagging nonselective cruzain hits; shares compounds with Cruzain inh Det; purified papain, Z-FR-AMC fluorescence cleavage; Potency, µM, for inactives: max response, negative = inhibition, hits mostly inhibitors; actives 41% (n = 410); AID 2161;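 also: 0% = no-compound wells and -100% = no-enzyme wells; nearly all actives have a fitted effect of over 35% in size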
Target sequence (P00784 whole entry, looked up): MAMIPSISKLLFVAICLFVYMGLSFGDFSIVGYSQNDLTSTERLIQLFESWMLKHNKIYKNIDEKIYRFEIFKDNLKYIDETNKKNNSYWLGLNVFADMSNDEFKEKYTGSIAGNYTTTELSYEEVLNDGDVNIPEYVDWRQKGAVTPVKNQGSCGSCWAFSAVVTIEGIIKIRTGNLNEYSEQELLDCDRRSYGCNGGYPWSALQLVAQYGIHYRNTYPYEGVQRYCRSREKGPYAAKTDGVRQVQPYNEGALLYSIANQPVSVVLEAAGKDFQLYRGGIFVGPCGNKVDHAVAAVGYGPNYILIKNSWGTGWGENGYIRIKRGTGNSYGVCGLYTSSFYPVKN
* = called active by the depositor; ? = inconclusive; . = no result shown. Shown is part of a subset that was picked to be rich in hits. Unless noted, calls follow the shape of the dose curve; as a rule, active = well fitted curve in the direction sought with a large enough effect; inconclusive = small, poorly fitted or top-dose-only effect, or another doubt; inactive = no such curve, though single readings can be large; an effect the other way counts as inactive or inconclusive. Potency is read from the fitted curve at half-maximal effect.

SMILES	Cruzain inh Det	Cruzain noTriton	NS1 function inh	Papain counter
CCN(CC)c1ccc(NC(=O)c2c(C)nn(-c3ccc(F)cc3)c2-n2cccc2)c(C)c1	-5.8%	-11.9%	.	.
CCCC(=O)NCc1ccc2c(c1)cc(C)n2C	6.7%	4.3%	?	.
O=C(NCCc1nnc2ccc(NCCCN3CCOCC3)nn12)c1ccccc1F	.	.	10.4%	.
N#Cc1nc(NCCCCO)nc(Nc2ccccc2)n1	.	.	.	2.24µM*
O=C(CS(=O)(=O)c1ccc(Cl)cc1)Nc1nc2ccc(Br)cc2s1	-2.9%	7.94µM*	.	.
COCCN(CCOC)c1ncnc2c1c(-c1ccccc1)cn2-c1ccc(C)c(Cl)c1	-0.8%	?	.	.
COc1ccc(NC(=O)C2=C(C)Nc3c(C(=O)Nc4ccc(C)cc4)cnn3C2c2cccc(Cl)c2)cc1 (stereo not given)	-4.2%	15.8µM*	.	.
O=C(Cn1c(=O)n(Cc2nc(-c3ccccc3)no2)c(=O)c2cc3c(cc21)OCO3)Nc1cccc(C(F)(F)F)c1	0.7%	5.01µM*	.	.
C=CCn1c(SCC(=O)Nc2cc3oc4ccccc4c3cc2OC)nnc1-c1cnccn1	0.1%	?	-105.6%	4.5%
CN(C)c1ccc(-c2nn3c(-c4cc(-c5ccccc5)n[nH]4)nnc3s2)cc1	.	.	.	-25.5%
Clc1ccccc1-c1nn2c(-c3cc(-c4ccccc4)n[nH]3)nnc2s1	.	.	.	-7.6%
Cc1ccccc1-c1nc2c(=O)n(C)c(=O)nc-2n(C)n1	.	.	.	-11.1%
C=C1CC[C@H](O)C/C1=C/C=C1\CCC[C@]2(C)[C@@H]([C@H](C)CCCC(C)C)CC[C@@H]12	-3.1%	?	.	.
Cc1ccc(-c2nc3c(=O)n(C)c(=O)nc-3n(C)n2)cc1	.	.	.	-7.2%
c1ccc(OP(Oc2ccccc2)Oc2ccccc2)cc1	-0.1%	3.5%	.	.
COc1cccc(Nc2nc(C#N)nc(NC3CCCC3)n2)c1	.	.	.	0.282µM*
O=C1OC(/C=C/c2ccc(Cl)cc2)=NC/1=C/c1ccco1	2.51µM*	15.8µM*	11.6%	-14.7%
CC(C)Nc1nc(C#N)nc(Nc2ccccc2)n1	.	.	.	2.24µM*
CC(C)CNc1oc(-c2ccccc2Cl)nc1C#N	.	.	-44.7%	.
Cc1ccc(C)c(CN2C(=O)c3ccccc3Sc3ccc(C(=O)NCc4ccc5c(c4)OCO5)cc32)c1	-0.9%	20µM*	.	8.5%
CCc1ccc2occ(CC(=O)Nc3sc4c(c3C(=O)NCCOC)CCCC4)c2c1	-3.9%	-4.0%	.	.
CCCn1c(SCC(=O)N2CC(=O)Nc3ccccc32)nc2ccccc21	12.6µM*	3.6%	4.9%	10.7%
CN1C(=O)/C(=C\c2ccco2)N=C1c1ccc(Cl)cc1Cl	.	.	8.3%	.
COc1ccc(-c2cc([C@H](O)C3CCCCN3)c3ccccc3n2)cc1 (stereo not given in full)	3.2%	7.5%	7.7%	.
CCCCNc1nc(C#N)nc(Nc2ccccc2)n1	.	.	.	1µM*
SMILES	Cruzain inh Det	Cruzain noTriton	NS1 function inh	Papain counter
Cc1sc2ncn(CC(=O)N3CCN(c4ccccc4F)CC3)c(=O)c2c1S(=O)(=O)N1CCN(c2ncccn2)CC1	-3.0%	-5.0%	.	.
CCNc1ncc2nc(-c3ccccc3)c(=O)n(C[C@H]3CCCO3)c2n1	-22.1%	?	.	.
O=C(NCC1CC1)c1ccc2nc(-c3ccoc3)c(-c3ccoc3)nc2c1	.	.	.	-4.6%
CCn1c(C)cc(/C=C2/SC(=O)N(CC(=O)N3CCCC3)C2=O)c1C	.	.	8.4%	.
CN(C)c1ncc2nc(CCc3ccccc3)c(=O)n(Cc3cccs3)c2n1	-5.2%	-12.6%	.	.
Cc1cc(-c2ccc(S(=O)(=O)Nc3ccc(Cl)cc3C)cc2)on1	-12.1%	-10.3%	.	.
Cc1ccc(-n2ncc3c(NCCc4ccccc4)ncnc32)cc1Cl	0.0%	2.0%	.	.
CNc1oc(/C=C/c2cc(OC)c(OC)c(OC)c2)nc1C#N	28.2µM*	10µM*	.	8.91µM*
Cc1ccc(C(=O)Oc2oc(-c3ccco3)nc2C=Nc2ccc(Cl)cc2)cc1	3.98µM*	12.6µM*	-36.5%	14.1µM*
CCc1ccccc1NC(=O)C1COc2ccccc2C1 (stereo not given)	-1.7%	-13.8%	.	.
COc1ccc2c(c1OC)C(Cc1ccccc1)N1CCc3cc4c(cc3C1=C2)OCO4 (stereo not given)	-1.2%	12.5%	.	.
CCC(=O)Nc1nc(C)c(-c2csc(Nc3ccc(S(=O)(=O)Nc4cc(C)on4)cc3)n2)s1	-0.9%	-17.8%	19.0%	.
Cc1nc(NC(=O)c2ccccc2)sc1-c1csc(Nc2cccc(F)c2)n1	4.7%	?	-2.2%	.
COc1ccc(NC(=O)CSC2=Nc3ccccc3C3=NC(CCC(=O)NCc4ccco4)C(=O)N23)cc1 (stereo not given)	1.5%	-12.7%	.	.
COc1cccc(CNC(=O)CN2C(=O)COc3ccc(S(=O)(=O)Nc4ccccc4)cc32)c1	-5.6%	-7.4%	.	.
Cc1ccc(N2CCN(C(=O)c3cnn(-c4ccc(F)cc4F)c3C3CCN(C(=O)OC(C)(C)C)CC3)CC2)c(C)c1	-3.0%	?	.	.
CCc1ccc(-c2nc3c(=O)n(C)c(=O)nc-3n(CC)n2)cc1	.	.	.	-8.6%
CCN(CC)C(=O)c1sc2c(c1C)c(=O)n(CCc1ccccc1)c(=O)n2Cc1ccc(C)cc1	0.0%	?	.	.
O=C(Nc1cccc(-c2csc(Nc3ccccc3)n2)c1)c1ccccc1	.	.	-41.9%	.
CCc1ccccc1NC(=O)CSc1nncn2c1cc1oc(C)cc12	-7.5%	-4.6%	.	.
COc1ccc(-c2cc(C#N)nc(N3CCN(C)CC3)n2)cc1	25.1µM*	15.8µM*	-12.1%	-17.8%
CCOC(=O)c1ccc(N/C=C2\CCCCC2=O)cc1	-10.1%	-4.1%	-9.8%	.
O=[N+]([O-])c1ccccc1/C=N\Nc1nccs1	.	.	4.1%	.
COc1ccc(NC(=O)N2CCCC3(CCN(S(=O)(=O)c4ccccc4)CC3)C2)cc1	-0.3%	9.9%	.	.
COc1cccc(NC(=O)Cn2c(=O)n(CCCCC(=O)NCc3ccccc3Cl)c(=O)c3ccccc32)c1	-3.2%	-14.2%	.	.
SMILES	Cruzain inh Det	Cruzain noTriton	NS1 function inh	Papain counter
COC(=O)CSc1nc(N)c2c3c(sc2n1)CCCC3	-10.3%	4.9%	-82.3%	.
O=C(CNC(=O)c1ccccc1)OCC(=O)c1ccccc1	.	.	.	-24.7%
COc1cccc(-c2cc(C(F)(F)F)n3nc(C(=O)N4CCC5(CC4)OCCO5)cc3n2)c1	-4.6%	?	-48.1%	.
CC(C)CNc1nc(C#N)nc(Nc2ccccc2)n1	.	.	.	1.26µM*
CCS(=O)(=O)c1cccc(C(=O)N2CCN(c3nc4c(C)ccc(Cl)c4s3)CC2)c1	7.94µM*	?	.	-5.8%
COc1ccc(NC(=O)c2oc3ccccc3c2NC(=O)C2CCCCC2)c(OC)c1	0.9%	4.7%	.	.
Cc1ccc(C(=O)Nc2ccc(NC(=O)c3cccs3)cc2)cc1[N+](=O)[O-]	.	.	-5.4%	.
C=CCOC(=O)N[C@@H](c1ccc(Br)cc1)C(C(C)=O)C(C)=O	4.2%	-12.0%	.	.
CNc1nc(NN)nc(Nc2ccccc2)n1	.	.	19.3%	.
COc1cc2cc(CN(Cc3nnnn3Cc3ccco3)C3CCCCC3)c(=O)[nH]c2cc1OC	7.08µM*	7.94µM*	-7.7%	28.2µM*
O=c1oc2c(CN3CCOCC3)c(O)ccc2c2c1CCC2	?	-75.7%	-2.0%	.
O=C(CNC(=O)C1CCCCC1)OCC(=O)c1ccc2c(c1)CCC2	.	.	.	-24.9%
O=C(NCc1ccc2c(c1)OCO2)c1ccc2c(c1)N(Cc1cccc(Cl)c1)C(=O)c1ccccc1S2	0.5%	12.6µM*	.	10.8%
CCOC(=O)C1=C(C)Nc2sc(C(=O)c3ccc(F)cc3)c(N)c2C1c1ccc(C(=O)OC)cc1 (stereo not given)	-2.4%	?	?	.
CCOC(=O)c1ccc(Nc2nc3nonc3nc2Nc2cccc(C)c2C)cc1	-7.8%	-17.8%	.	.
COc1ccc(N=c2oc3cc(O)ccc3cc2C(=O)NCC2CCCO2)cc1 (stereo not given)	4.8%	-20.0%	-1.8%	.
Cc1ccc2nc(-c3ccc(NC(=O)COc4ccccc4)cc3)sc2c1	0.1%	?	.	.
